Legend:
Details in all cases: concentration: 1 μM, replicates: in singlicate; n = 1
SGK = test system: SGK
SIK2 = test system: SIK2
SIK = test system: SIK
SLK = test system: SLK
SNARK = test system: T1, SNARK
T1 construct: gene NUAK2

SNRK = test system: SNRK
SRC = test system: SRC
SRMS = test system: SRMS
SRPK1 = test system: SRPK1
SRPK2 = test system: SRPK2
SRPK3 = test system: SRPK3
STK16 = test system: STK16
STK33 = test system: STK33
STK35 = test system: STK35
STK36 = test system: STK36
STK39 = test system: STK39
SYK = test system: SYK
SgK110 = test system: SgK110
TAK1 = test system: T2, TAK1
T2 construct: gene MAP3K7

TAOK1 = test system: TAOK1
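Also: KINOMEscan kinase panel screen.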

Compound	%Inh (SGK) [%]	%Inh (SIK2) [%]	%Inh (SIK) [%]	%Inh (SLK) [%]	%Inh (SNARK) [%]	%Inh (SNRK) [%]	%Inh (SRC) [%]	%Inh (SRMS) [%]	%Inh (SRPK1) [%]	%Inh (SRPK2) [%]	%Inh (SRPK3) [%]	%Inh (STK16) [%]	%Inh (STK33) [%]	%Inh (STK35) [%]	%Inh (STK36) [%]	%Inh (STK39) [%]	%Inh (SYK) [%]	%Inh (SgK110) [%]	%Inh (TAK1) [%]	%Inh (TAOK1) [%]
Cc1nnc(-c2ccc3ncc(-c4ccc(S(C)=O)cc4)n3c2)o1 (centres unmarked)	0	0	9	14	0	2	0	0	0	0	0	0	1	1	9	25	0	0	8	0
CCc1nc(-c2cccc(C)c2)c(-c2ccnc(NCc3ccccc3)c2)s1	2	10	5	7	0	0	7	1	1	0	0	19	0	0	0	0	0	22	0	0
COc1ccc(CNC(=O)NC2CCN(c3ccnc(Nc4ccc(OC)cc4)n3)C2)cc1 (centres unmarked) [GSK1379727]	25	0	1	0	0	0	0	5	43	35	0	16	0	0	0	5	22	7	0	0
COc1cc2c(cc1OC[C@@H](O)CO)ncc1c3ccc(C#N)cc3[nH]c21	47	65	21	0	89	58	0	0	0	0	25	0	36	0	0	0	0	0	81	0
Fc1ccc(-c2ncn(CCCN3CCOCC3)c2-c2cccnc2)cc1 [SB-211743]	39	5	0	25	0	0	0	27	0	0	0	0	0	1	0	0	32	17	0	0
COc1ccc(Nc2nccc(N3CCC(NC(=O)Nc4cccc(C(C)=O)c4)C3)n2)cc1 (centres unmarked) [GSK1379731]	0	0	0	0	0	0	0	0	6	0	0	14	0	0	0	0	1	0	0	0
O=C(NCCNc1ccnc(Nc2ccc(F)cc2)n1)c1cc2ccccc2s1 [GSK1379874]	0	0	0	17	0	0	0	0	3	19	0	5	0	0	0	0	36	0	0	0
Fc1ccc(-c2ncn(CCCN3CCOCC3)c2-c2ccccn2)cc1 [SB-211742]	0	0	11	23	0	0	0	0	0	60	3	0	7	0	0	0	17	16	0	0
COc1cc(Nc2nccc(N3CCC(NC(=O)c4cccc(NC(C)=O)c4)C3)n2)cc(OC)c1OC (centres unmarked) [GSK1379754]	0	12	10	32	57	0	25	0	61	0	16	64	2	0	0	0	39	2	0	0
Cc1ccc(NC(=O)c2ccnc(N3CCN(C)CC3)c2)cc1-c1ccc(C(=O)NCC2CC2)cc1 [GW775604]	0	21	0	0	0	0	0	3	0	0	5	0	0	1	0	0	26	3	0	0
O=C(c1ccc(-c2cc(-c3c[nH]nc3-c3ccccn3)ccn2)cc1)N1CCOCC1 [GW812171]	2	0	0	0	16	10	1	28	0	0	4	0	0	0	2	18	0	32	10	0
NS(=O)(=O)c1cccc(-c2ccc3nccc(-c4cccc(S(N)(=O)=O)c4)c3c2)c1 [GW867253]	9	1	0	0	0	0	0	27	0	0	23	12	0	0	0	0	1	0	6	2
O=c1cc(N2CCOCC2)nc2n(Cc3cccc(C(F)(F)F)c3)ccn12 [GSK2297543]	0	0	0	18	0	0	0	0	24	0	0	0	0	0	0	0	27	0	0	0
CCn1cnc2c(N)ncnc21 [GW345098]	25	2	19	18	0	0	20	12	24	19	18	12	10	0	5	0	3	0	4	16
Cl.Nc1ncnc2occ(-c3ccc(NC(=O)Nc4cc(C(F)(F)F)ccc4F)cc3)c12 [SB-707548]	0	0	0	98	0	0	30	4	50	40	0	8	87	37	0	14	68	0	98.6	13
CN(C1=C(c2ccccc2)C(=O)NC1=O)c1ccccc1 [SB-334860]	0	5	7	10	23	0	5	0	10	0	0	14	0	3	0	5	32	0	18	0
CCc1ccnc(/C=C/c2n[nH]c3cc(Sc4ccccc4C(=O)NC)ccc23)c1	0	0	0	0	10	0	4	100	53	0	14	0	4	0	12	0	0	47	1	0

Compound	%Inh (SGK) [%]	%Inh (SIK2) [%]	%Inh (SIK) [%]	%Inh (SLK) [%]	%Inh (SNARK) [%]	%Inh (SNRK) [%]	%Inh (SRC) [%]	%Inh (SRMS) [%]	%Inh (SRPK1) [%]	%Inh (SRPK2) [%]	%Inh (SRPK3) [%]	%Inh (STK16) [%]	%Inh (STK33) [%]	%Inh (STK35) [%]	%Inh (STK36) [%]	%Inh (STK39) [%]	%Inh (SYK) [%]	%Inh (SgK110) [%]	%Inh (TAK1) [%]	%Inh (TAOK1) [%]
O=c1cc(N2CCOCC2)nc2n(Cc3cccc(F)c3)ccn12 [GSK2297430]	0	2	4	18	0	0	12	0	23	0	7	14	0	18	0	0	11	0	0	0
Cc1cccc(-c2nc(Nc3ccc4ncsc4c3)c3ccccc3n2)n1 [GW867588]	5	0	10	7	6	0	7	8	0	0	9	12	57	2	7	4	18	5	15	23
NCC(NC(=O)c1cc(-c2cn[nH]c2)c(-c2ccnc3[nH]ccc23)s1)c1ccccc1.O=C(O)C(F)(F)F.O=C(O)C(F)(F)F (centres unmarked) [GSK1325775]	74	0	0	0	92.2	0	0	0	81	22	37	46	79	0	0	9	0	66	78	91.9
O=C1Cc2cc(Nc3nc(NCc4cccc(S(=O)(=O)C(F)(F)F)c4)ncc3C(F)(F)F)ccc2N1	10	0	6	0	0	0	0	0	0	6	6	0	7	3	0	5	6	22	5	0
Cc1cccc(-c2nc(-c3ccc(S(C)(=O)=O)cc3)sc2-c2ccncc2)c1	0	0	12	26	2	17	8	0	15	0	10	19	0	3	30	15	25	2	3	0
Cc1nnc(-c2ccc3occ(-c4ccc(C(C)O)cc4)c3c2)o1 (centres unmarked)	1	18	10	14	2	9	18	2	0	2	0	12	0	32	19	0	14	25	25	0
CN1c2ccc(NCc3ccc(F)cc3)cc2-c2c(cnn2C)S1(=O)=O	5	11	0	0	0	0	3	0	0	0	0	0	0	0	0	0	8	67	0	0
Cl.Oc1cccc(Nc2ccnc3cc(-c4ccncc4)ccc23)c1 [GW494601]	12	69	72	11	12	0	100	0	46	0	0	26	41	0	0	1	82	0	41	0
CN(C(=O)c1ccc(-c2cc(-c3c[nH]nc3-c3ccccn3)ccn2)cc1)C1CCOCC1 [GW810083]	18	0	0	0	0	0	0	0	0	14	11	0	0	0	0	17	0	0	24	0
COc1ccc(Nc2ncc(C#N)c(Nc3ccccc3C(N)=O)n2)cc1N1CCN(C)CC1.Cl [GSK1558669]	87	96.4	98.7	100	99.8	85	100	99.5	99.9	66	100	98.3	99.2	99.3	99.5	100	98.6	66	100	86
O=C(NOCC1CC1)c1ccc(F)c(F)c1Nc1ccc(I)cc1Cl	0	0	1	0	0	0	0	0	0	0	7	0	0	0	0	0	0	0	11	0
COC(=O)Nc1nc2cc(Oc3ccc(NC(=O)Nc4cc(F)ccc4F)cc3)ccc2[nH]1.Cl [GW701424]	2	0	0	9	0	0	0	0	0	29	0	0	0	0	0	7	0	0	8	0
N#Cc1ccc(-c2cc(-c3c[nH]nc3-c3ccccn3)ccn2)cc1 [GW693028]	0	0	0	6	0	0	0	0	0	0	14	0	4	0	0	16	5	5	0	0
Cc1nnc(-c2ccc(C)c(-c3ccc(C(=O)Nc4ccc(NS(C)(=O)=O)cc4)cc3)c2)o1 [GW702865]	2	0	0	0	1	0	0	2	23	34	3	0	0	0	24	14	33	4	4	0
CCCCCc1nc2c(N)ncnc2n1CCCCC [SKF-97255]	0	1	8	8	0	0	14	25	0	11	0	9	0	0	0	7	20	3	0	0
CC(C)(C)n1cnc2c(N)ncnc21 [SKF-97359]	0	0	0	0	0	0	0	0	0	36	0	0	0	0	0	0	0	85	22	0
Nc1nccc(-c2c(-c3ccc(F)cc3)ncn2C2CCN(CC(F)(F)F)CC2)n1 [SB-236560]	25	0	0	0	0	16	0	0	19	41	6	0	0	0	26	0	0	0	21	0

— paper PMC5540273 (PLoS ONE, 2017)
